According to PubChem BioAssay (NCI):
The panel holds about 83,000 compounds, 20% with a hit somewhere; the sample as a whole holds those more often.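 Cells were grown in 96-well plates and exposed to the test compound at a single concentration for 48 hours; results are reported as percent growth, with values below 10 considered active.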 Values without a mark were called inactive. Active and inactive are the calls of the source.

These compounds were tested on SK-MEL-28 melanoma (assay: NCI-60 one-dose screen, 48 h (100 = growth as untreated, 0 = no growth, -100 = all killed)). Details: 10 µM unless noted.

Q: `CCC1(/C=N/NC(N)=S)NC(=O)NC1=O` (stereo unspecified) was tested. Which growth did it give?
A: 111%

Q: For `CC(C)C1CCC(C)C(C2(C#N)C(N)=NC(N)=C2C#N)C1=O` (stereo unspecified), which growth is on record?
A: 107%

Q: With `NC(=O)c1n[nH]n2c1nc(=O)c1c3c(sc12)CCCC3` as the compound, how does the growth read?
A: 120%

Q: Which growth does the source give for `CCOC(=O)C1=C(C)NC(=O)NC1c1cc(=O)oc2ccc(C)cc12` (stereo unspecified) here?
A: 107%

Q: How did the growth turn out when `C=CC(=O)N(C)[C@H]1C[C@H]2OC(C)(C1OC)n1c3ccccc3c3c4c(c5c6ccccc6n2c5c31)C(=O)NC4` (stereo partly specified) was run?
A: 5.52% (active)

Q: For `Cc1cc2c(-c3nc4ccccn4c3Nc3cccc4ccccc34)c(O)c(O)cc2c(O)c1-c1c(C)cc2c(-c3nc4ccccn4c3Nc3cccc4ccccc34)c(O)c(O)cc2c1O`, which growth is on record?
A: 34.5%

Q: How did the growth turn out when `N#CC1(C#N)C(c2cccs2)NC(c2cccs2)C1(C#N)C#N` (stereo unspecified) was run?
A: 109%

Q: With `CC1CCC(n2cnc3c(Cl)ncnc32)O1` (stereo unspecified) as the compound, how does the growth read?
A: 109%

Q: For `Oc1ccc(/C=N/Nc2nnc(N/N=C/c3ccc(O)cc3O)c3ccccc23)c(O)c1`, which growth is on record?
A: -43.3% (active)

Q: With `CCc1ccc(/C=C/c2ccc(O)c3ncccc23)[n+](C)c1` as the compound, how does the growth read?
A: 60.7%

Q: Which growth does the source give for `COc1ccc(OC)c(NC2=C(SCCc3ccccc3)C(=O)c3ccccc3C2=O)c1` here?
A: 108%

Q: For `CCN1/C(=C/C=C/c2n(-c3ccccc3)c3ccc(-c4nc5ccccc5s4)cc3[n+]2CC)N(c2ccccc2)c2ccc(-c3nc4ccccc4s3)cc21`, which growth is on record?
A: -8.49% (active)

Q: Which growth does the source give for `COC(=O)c1[nH]cnc1/N=N/N(C)CCO` here?
A: 117%

Q: With `O=C1CC(c2ccc(Cl)cc2)c2ncn(-c3cccc(Cl)c3)c2N1` (stereo unspecified) as the compound, how does the growth read?
A: 54.8%

Q: For `COC(=O)CC[C@@H](C)[C@H]1CC[C@H]2C3CC[C@@H]4C[C@@H]5CC[C@]4(C)[C@@]3(O5)[C@H](Br)[C@@H](Br)[C@]12C` (stereo partly specified), which growth is on record?
A: 105%

Q: `CC(=O)OCCC/C(=C\c1ccc2ccccc2c1)[N+](=O)[O-]` was tested. Which growth did it give?
A: -91.1% (active)

Q: With `COc1cc(-c2cc(-c3ccc(Nc4ccnc5cc(Cl)ccc45)cc3)nc(N3CCOCC3)n2)cc(OC)c1OC` as the compound, how does the growth read?
A: 7.13% (active)

Q: How did the growth turn out when `CCOC(=O)Sc1ncnc2nc[nH]c12` was run?
A: 100%

Q: For `COc1cc2c3c(c1)nc(C)n3CCC2`, which growth is on record?
A: 106%

Q: With `CCCCCCCC(=O)SCC/C=C/[C@@H]1CC(=O)NCc2cccc(n2)C2=N[C@@](C)(CS2)C(=O)N[C@@H](C(C)C)C(=O)N1` as the compound, how does the growth read?
A: 37.1%

Q: For `COc1ccc2c(CCc3ccc(Cl)cc3)c3[n+](cc2c1OC)CCc1cc2c(cc1-3)OCO2`, which growth is on record?
A: 27.6%

Q: `CC(=O)C(C(C)=O)C(c1ccccc1)C(C(C)=O)C(C)=O` was tested. Which growth did it give?
A: 103%

Q: `Cc1ccc(NC(=O)NC(=O)CSc2nc3ccccc3nc2C)cc1` was tested. Which growth did it give?
A: 75.2%

Q: How did the growth turn out when `Cc1cc(N(CCNc2ccnc3cc(Cl)ccc23)Cc2ccc3c(c2)OCO3)nc(N2CCCC2)n1` was run?
A: -58.7% (active)

Q: How did the growth turn out when `O=C(Nc1ccc(C2=NCCCN2)cc1)c1ccc(C(=O)Nc2ccc(C3=NCCCN3)cc2)nc1` was run?
A: 120%

Q: For `COC(=O)C1=C(C(=O)OC)C23C=C(C)C1C2=C(C)C1(CC1)[C@@](C)(O)C3=O` (stereo partly specified), which growth is on record?
A: -22.5% (active)
